Screening results as filed in PubChem.
Sampled rows, rich in hits. Any-hit rate of the full collection: about 2.2%.
mIDH1 inhibitor: blocks human mutant IDH1 R132H enzyme; IDH1-R132H enzyme, NADPH consumption, diaphorase/resazurin fluorescence; 390,000 compounds, 0.093% hits; AID 602179; Potency, µM (series often up to 76.6 µM), actives largely listed as inhibitors; also: nearly all actives have a fitted effect of over 65% in size
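IDH1-R132H (0.5 ug/mL dispensed) in pH 7.5 Tris buffer was preincubated 30 min with compound, then given a substrate mix of 0.016 mM NADPH and 2 mM alpha-KG for 80 min at room temperature; remaining NADPH was read by diaphorase/resazurin fluorescence.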
Giardia killer: Giardia lamblia killing; AID 540267; activity change, % at 7.66 µM, hits read low; 340,000 compounds, 0.15% hits; Giardia lamblia trophozoite viability; in the data active = activity change below about -80%; inconclusive = between about -30% and that limit;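 also: parasites exposed to compound for two days anaerobically before the ATP read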
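Giardia trophozoites, 100 cells per well, were exposed to compounds for 48 hrs at 37 deg C under anaerobic conditions; viability was then read as ATP content by bioluminescence after 15-30 min at room temperature.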
IL-2 act: activates IL-2 in a cell-based reporter assay | IL-2 activation reporter assay, cell-based qHTS; stimulated with anti-CD3/CD4/CD28 beads; in transgenic mouse T cells | activation, % (series mostly up to about 46 µM) | 360,000 compounds, 0.065% hits; in the data active = activation above about 50%; inconclusive = mostly about 30% to 49%
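Readout is EGFP and DsRed signal by fluorescent plate cytometry after 18 h at 37 degrees C. Transgenic mouse T cells (750/well) received compound for 60 min before bead stimulation (anti-CD3, anti-CD4, anti-CD28); memory T cells served as non-tolerant control.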
TrxR1 substrate: rat thioredoxin reductase 1 substrate activity. AID 588456. Potency, µM (highest dose often 114 µM). purified TrxR1 substrate turnover, NADPH consumption readout. 390,000 compounds, 0.01% hits; also: nearly all actives have a fitted effect of over 50% in size
Target sequence (O89049 whole entry, looked up): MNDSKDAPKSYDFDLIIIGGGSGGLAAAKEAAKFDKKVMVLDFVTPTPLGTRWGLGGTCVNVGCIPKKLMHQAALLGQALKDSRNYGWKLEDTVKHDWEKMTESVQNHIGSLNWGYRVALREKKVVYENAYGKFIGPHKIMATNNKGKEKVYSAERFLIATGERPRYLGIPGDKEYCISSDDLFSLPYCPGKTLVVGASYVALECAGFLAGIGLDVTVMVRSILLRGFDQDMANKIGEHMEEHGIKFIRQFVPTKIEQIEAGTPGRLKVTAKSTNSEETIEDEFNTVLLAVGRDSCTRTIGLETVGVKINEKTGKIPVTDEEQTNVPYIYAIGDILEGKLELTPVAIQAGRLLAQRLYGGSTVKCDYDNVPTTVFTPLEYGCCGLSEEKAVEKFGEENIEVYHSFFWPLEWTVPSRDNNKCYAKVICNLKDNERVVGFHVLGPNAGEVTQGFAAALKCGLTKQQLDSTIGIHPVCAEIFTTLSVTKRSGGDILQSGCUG
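Rat TrxR1, dispensed at 90 nM, was prereduced with 400 uM NADPH (final) for 5 min at ~22 deg C, then incubated with compound 15 min before 400 uM selenite. A first-read NADPH fluorescence drop versus no-compound background flagged substrates.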
BRCA1 expr act: activators of BRCA1 expression. MCF7-BRCA1-FFLuc reporter, luminescence, 48 h; response scale: scaled: vehicle 0%, 10 µM genistein 100%. Potency, µM (doses to about 46.1 µM), usual class: activators. 380,000 compounds, 1.1% hits. AID 624202; also: nearly all actives have a fitted effect of over 80% in size
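Luminescence from a BRCA1-driven firefly luciferase in MCF7 cells was the read-out, taken 15 min after substrate addition following 48 h compound exposure at 37 °C. Data were normalized to a 10 microM genistein control and DMSO vehicle.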
TrxR1 inh: rat TrxR1 inhibition. O89049. 390,000 compounds, 1% hits. Potency, µM (titrated, usually from 114 µM), usual class: inhibitors. recombinant rTrxR1, NADPH fluorescence consumption, selenite substrate; also: nearly all actives have a fitted effect of over 65% in size
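Rat TrxR1 (90 nM in the dispensed reagent) was pre-reduced with 400 uM NADPH for 5 min at room temperature, then incubated with compound for 15 min. After 400 uM selenite was added, NADPH fluorescence (Ex 340/Em 450 nm) was followed for 8 min.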
A number is an active result; [ ] = another dose, or the depositor's remark. Unless noted, calls follow the shape of the dose curve; as a rule, active = well fitted curve in the direction sought with a large enough effect; inconclusive = small, poorly fitted or top-dose-only effect, or another doubt; inactive = no such curve, though single readings can be large; an effect the other way counts as inactive or inconclusive.

Results for Cc1ccc(C)c(NC(=O)C(=O)NCCc2csc3nc(-c4ccccc4C)nn23)c1 ?
mIDH1 inhibitor: inactive; TrxR1 substrate: inactive; TrxR1 inh: inactive

Results for Cc1cccc(C)c1NC(=O)CCCn1c(=O)c2cccn2c2ccccc21 ?
mIDH1 inhibitor: inactive; TrxR1 substrate: inactive; TrxR1 inh: inactive

What do the screens show for `COC(=O)C1=C(C)N(c2ccc(OC)c(OC)c2)C(=O)/C1=C\c1ccco1`?
mIDH1 inhibitor: inactive; Giardia killer: inactive; IL-2 act: inactive; TrxR1 substrate: inactive; BRCA1 expr act: inactive; TrxR1 inh: 28µM

How did O=C(CCS(=O)(=O)c1ccccc1)N(CCCN1CCOCC1)c1nc2c(F)cccc2s1 do in these assays?
mIDH1 inhibitor: inactive; Giardia killer: inactive; IL-2 act: inactive; TrxR1 substrate: inactive; BRCA1 expr act: inactive; TrxR1 inh: 3.16µM

Results for CCOC(=O)N/N=C\c1ccc([N+](=O)[O-])s1 ?
mIDH1 inhibitor: inactive; Giardia killer: -99.4; IL-2 act: inactive; TrxR1 substrate: inactive; BRCA1 expr act: inactive; TrxR1 inh: inactive

Results for Cc1ccc(S(=O)(=O)N(CC(O)Cn2c3ccccc3c3ccccc32)c2cccc(C(=O)NCCO)c2)cc1 (stereo not given) ?
mIDH1 inhibitor: inactive; TrxR1 substrate: inactive; BRCA1 expr act: inactive; TrxR1 inh: inactive

How did CCOc1cc(Br)cc(/C=C2\SC(=Nc3ccccc3)NC2=O)c1O do in these assays?
mIDH1 inhibitor: inactive; Giardia killer: inactive; IL-2 act: inactive; TrxR1 substrate: inactive; BRCA1 expr act: inactive; TrxR1 inh: inactive

How did Cc1cccn2cc(-c3ccc(F)cc3)nc12 do in these assays?
mIDH1 inhibitor: inactive; Giardia killer: inactive; IL-2 act: inactive; TrxR1 substrate: inactive; BRCA1 expr act: inactive; TrxR1 inh: inactive

What do the screens show for `Cc1snc2sc(C(=O)c3ccc(F)cc3)c(N)c12`?
mIDH1 inhibitor: inactive; Giardia killer: inactive; IL-2 act: inactive; TrxR1 substrate: inactive; BRCA1 expr act: 10µM; TrxR1 inh: inactive

How did O=C(C[N+]12CCCc3cccc(c31)CCC2)c1ccc(Cl)c2ccccc12 do in these assays?
TrxR1 substrate: inactive; TrxR1 inh: inactive

How did Cc1cccc(Nc2nc(N)c([N+](=O)[O-])c(NCc3ccco3)n2)c1 do in these assays?
mIDH1 inhibitor: inactive; Giardia killer: inactive; IL-2 act: inactive; TrxR1 substrate: inactive; BRCA1 expr act: inactive; TrxR1 inh: inactive

What do the screens show for `Cc1cccc(-n2nc([N+](=O)[O-])c(=NCc3cccnc3)n2O)c1`?
mIDH1 inhibitor: inactive; Giardia killer: -87.5; IL-2 act: inactive; TrxR1 substrate: inactive; BRCA1 expr act: inactive; TrxR1 inh: inactive

Results for O=C(Nc1nc2ccccc2s1)c1ccccc1[N+](=O)[O-] ?
mIDH1 inhibitor: inactive; Giardia killer: inactive; IL-2 act: inactive; TrxR1 substrate: inactive; BRCA1 expr act: inactive; TrxR1 inh: inactive

How did COc1ccc2nc(NC(=O)c3ccc([N+](=O)[O-])o3)sc2c1 do in these assays?
mIDH1 inhibitor: inactive; Giardia killer: -97; IL-2 act: inactive; TrxR1 substrate: inactive; BRCA1 expr act: inactive; TrxR1 inh: inactive

What do the screens show for `CC(C)(C)c1cc(-c2csc(Nc3ccccc3)[n+]2Cc2ccc(C(=O)O)cc2)cc(C(C)(C)C)c1O`?
mIDH1 inhibitor: 36.9µM; Giardia killer: inactive; IL-2 act: inactive; TrxR1 substrate: inactive; BRCA1 expr act: inactive; TrxR1 inh: inactive

Results for C/C(=N\NC(=O)c1ccc(F)cc1)c1cccc(NC(=O)c2cccc(F)c2)c1 ?
mIDH1 inhibitor: inactive; Giardia killer: inactive; IL-2 act: inactive; TrxR1 substrate: inactive; BRCA1 expr act: inactive; TrxR1 inh: inactive

What do the screens show for `Cc1ccccc1OCC(=O)Nc1ccc2c(c1)C(=O)c1ccccc1C2=O`?
mIDH1 inhibitor: inactive; Giardia killer: inactive; IL-2 act: inactive; TrxR1 substrate: inactive; BRCA1 expr act: 5µM; TrxR1 inh: inactive

Results for CCOC(=O)C1CCN(CC(=O)c2c(C)[nH]c3ccccc23)CC1 ?
mIDH1 inhibitor: inactive; Giardia killer: inactive; IL-2 act: inactive; TrxR1 substrate: inactive; BRCA1 expr act: inactive; TrxR1 inh: inactive
